System: Pseudomonas aeruginosa PA14 dppBCDF deletion mutant
Experiment: respiration area under curve with compound as sole nitrogen source, 24 h (OmniLog AUC (arbitrary units)); higher = more respiration / better utilisation as nitrogen source; extreme values may be limits of the assay
Protocol: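 Biolog Phenotype MicroArray plates PM6-PM8: each di/tripeptide is the sole nitrogen source. Tetrazolium reduction was read in the OmniLog every 15 min for 24 h at 37°C and summarised as area under the respiration curve (arbitrary units). Values below 2000 count as no respiration. Strain is the dipeptide ABC transporter deletion mutant.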

SMILES	respiration area under curve
CC(C)C[C@@H](NC(=O)CNC(=O)CN)C(=O)O (plate: PM8)	4.75 (inactive)
CC(C)C[C@H](NC(=O)CNC(=O)CN)C(=O)O (plate: PM8)	0 (inactive)
